Measured values reported in ChEMBL document CHEMBL1961873, “Compounds: GSK PKIS; Assays: Nanosyn kinase panel” (2012).

Assays:
[1] = molecular target: RAF proto-oncogene serine/threonine-protein kinase (Homo sapiens) (UniProt P04049); details: at 1 µM;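 note: values are the mean percent inhibition of CRAF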
[2] = molecular target: T1, Interleukin-1 receptor-associated kinase 4 (Homo sapiens) (UniProt Q9NWZ3); details: at 0.1 µM
T1 sequence (whole entry): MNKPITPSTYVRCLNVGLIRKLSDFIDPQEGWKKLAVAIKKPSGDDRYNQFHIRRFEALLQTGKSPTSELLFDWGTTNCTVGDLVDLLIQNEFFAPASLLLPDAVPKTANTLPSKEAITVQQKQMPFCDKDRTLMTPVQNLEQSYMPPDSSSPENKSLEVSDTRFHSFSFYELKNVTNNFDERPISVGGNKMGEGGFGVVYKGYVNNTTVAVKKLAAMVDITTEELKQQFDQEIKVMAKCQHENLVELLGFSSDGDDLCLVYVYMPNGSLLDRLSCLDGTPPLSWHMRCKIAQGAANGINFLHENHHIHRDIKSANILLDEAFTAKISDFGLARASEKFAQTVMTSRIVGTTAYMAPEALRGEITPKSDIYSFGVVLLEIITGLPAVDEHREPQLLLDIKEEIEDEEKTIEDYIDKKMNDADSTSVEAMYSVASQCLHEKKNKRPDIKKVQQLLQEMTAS

[3] = molecular target: T1, Interleukin-1 receptor-associated kinase 4 (Homo sapiens); details: at 1 µM
[4] = molecular target: Leucine-rich repeat serine/threonine-protein kinase 2 (Homo sapiens) (UniProt Q5S007); details: at 0.1 µM
[5] = molecular target: Leucine-rich repeat serine/threonine-protein kinase 2 (Homo sapiens) (UniProt Q5S007); details: at 1 µM
[6] = test system: Leucine-rich repeat serine/threonine-protein kinase 2 (Homo sapiens), Q5S007 [G2019S]; details: at 0.1 µM
[7] = test system: Leucine-rich repeat serine/threonine-protein kinase 2 (Homo sapiens), Q5S007 [G2019S]; details: at 1 µM

Leucine-rich repeat serine/threonine-protein kinase 2 (Homo sapiens), Q5S007 [G2019S], sequence (Q5S007 whole entry G2019S): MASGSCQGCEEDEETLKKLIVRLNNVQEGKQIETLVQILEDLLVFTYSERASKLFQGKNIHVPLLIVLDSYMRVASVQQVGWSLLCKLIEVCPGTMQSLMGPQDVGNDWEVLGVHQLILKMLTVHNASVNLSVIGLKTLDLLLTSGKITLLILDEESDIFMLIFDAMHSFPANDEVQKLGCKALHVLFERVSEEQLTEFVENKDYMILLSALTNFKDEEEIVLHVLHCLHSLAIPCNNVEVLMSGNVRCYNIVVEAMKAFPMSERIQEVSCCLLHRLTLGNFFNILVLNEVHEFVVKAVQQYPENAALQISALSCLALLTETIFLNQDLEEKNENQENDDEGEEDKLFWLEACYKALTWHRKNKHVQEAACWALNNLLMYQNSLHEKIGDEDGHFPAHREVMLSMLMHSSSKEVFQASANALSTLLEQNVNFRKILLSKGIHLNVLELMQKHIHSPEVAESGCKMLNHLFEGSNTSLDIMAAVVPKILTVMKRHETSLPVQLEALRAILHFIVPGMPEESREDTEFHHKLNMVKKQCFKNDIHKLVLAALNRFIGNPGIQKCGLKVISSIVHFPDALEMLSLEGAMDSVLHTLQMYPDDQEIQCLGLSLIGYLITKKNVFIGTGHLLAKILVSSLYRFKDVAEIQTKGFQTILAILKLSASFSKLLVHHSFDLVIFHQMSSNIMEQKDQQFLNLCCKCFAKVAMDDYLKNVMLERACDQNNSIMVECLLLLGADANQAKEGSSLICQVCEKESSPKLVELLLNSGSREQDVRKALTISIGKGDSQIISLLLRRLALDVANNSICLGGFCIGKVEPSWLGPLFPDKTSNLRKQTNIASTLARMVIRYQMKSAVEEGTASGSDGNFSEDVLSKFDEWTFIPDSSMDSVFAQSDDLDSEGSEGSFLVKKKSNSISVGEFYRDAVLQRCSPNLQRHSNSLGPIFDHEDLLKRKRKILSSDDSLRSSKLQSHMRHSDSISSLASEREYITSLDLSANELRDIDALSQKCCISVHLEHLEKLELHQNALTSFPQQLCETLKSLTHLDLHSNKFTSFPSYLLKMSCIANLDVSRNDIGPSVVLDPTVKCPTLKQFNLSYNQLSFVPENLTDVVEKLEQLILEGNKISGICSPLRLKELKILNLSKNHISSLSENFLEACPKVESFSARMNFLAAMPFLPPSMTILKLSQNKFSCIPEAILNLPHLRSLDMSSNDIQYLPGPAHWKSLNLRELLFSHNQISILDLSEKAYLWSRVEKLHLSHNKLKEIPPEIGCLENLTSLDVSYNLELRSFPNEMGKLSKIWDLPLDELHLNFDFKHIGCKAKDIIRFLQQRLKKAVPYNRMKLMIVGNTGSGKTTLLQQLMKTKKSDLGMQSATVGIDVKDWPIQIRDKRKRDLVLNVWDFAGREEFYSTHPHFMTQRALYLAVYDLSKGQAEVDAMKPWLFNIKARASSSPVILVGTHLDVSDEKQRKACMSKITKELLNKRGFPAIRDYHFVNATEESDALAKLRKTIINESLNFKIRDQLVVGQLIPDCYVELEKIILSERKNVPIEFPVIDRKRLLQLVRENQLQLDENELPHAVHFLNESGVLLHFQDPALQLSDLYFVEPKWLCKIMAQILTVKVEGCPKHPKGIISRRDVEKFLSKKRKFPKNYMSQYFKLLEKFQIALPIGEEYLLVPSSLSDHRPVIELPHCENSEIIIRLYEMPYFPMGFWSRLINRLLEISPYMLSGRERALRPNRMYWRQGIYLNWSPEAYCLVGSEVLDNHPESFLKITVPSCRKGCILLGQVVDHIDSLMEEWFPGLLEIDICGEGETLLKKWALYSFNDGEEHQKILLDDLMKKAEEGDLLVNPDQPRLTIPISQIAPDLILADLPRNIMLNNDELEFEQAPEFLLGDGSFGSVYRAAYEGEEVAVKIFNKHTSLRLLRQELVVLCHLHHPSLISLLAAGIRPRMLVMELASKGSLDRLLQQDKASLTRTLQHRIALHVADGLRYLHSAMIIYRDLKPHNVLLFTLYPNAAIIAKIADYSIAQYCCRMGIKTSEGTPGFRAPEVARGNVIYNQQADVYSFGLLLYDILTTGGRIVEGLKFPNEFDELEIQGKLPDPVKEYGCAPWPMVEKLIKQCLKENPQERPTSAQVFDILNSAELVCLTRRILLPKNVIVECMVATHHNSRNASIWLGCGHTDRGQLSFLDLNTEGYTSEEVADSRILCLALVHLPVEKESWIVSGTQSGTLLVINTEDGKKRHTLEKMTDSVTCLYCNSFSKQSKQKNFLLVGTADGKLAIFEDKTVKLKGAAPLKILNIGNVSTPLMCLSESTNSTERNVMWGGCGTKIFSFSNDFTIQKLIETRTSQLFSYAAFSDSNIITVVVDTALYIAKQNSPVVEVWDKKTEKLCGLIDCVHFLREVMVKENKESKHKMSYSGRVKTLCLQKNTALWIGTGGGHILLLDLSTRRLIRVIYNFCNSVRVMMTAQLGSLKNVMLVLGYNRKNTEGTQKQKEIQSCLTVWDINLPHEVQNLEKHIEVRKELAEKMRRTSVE
RAF proto-oncogene serine/threonine-protein kinase (Homo sapiens), sequence (P04049 whole entry): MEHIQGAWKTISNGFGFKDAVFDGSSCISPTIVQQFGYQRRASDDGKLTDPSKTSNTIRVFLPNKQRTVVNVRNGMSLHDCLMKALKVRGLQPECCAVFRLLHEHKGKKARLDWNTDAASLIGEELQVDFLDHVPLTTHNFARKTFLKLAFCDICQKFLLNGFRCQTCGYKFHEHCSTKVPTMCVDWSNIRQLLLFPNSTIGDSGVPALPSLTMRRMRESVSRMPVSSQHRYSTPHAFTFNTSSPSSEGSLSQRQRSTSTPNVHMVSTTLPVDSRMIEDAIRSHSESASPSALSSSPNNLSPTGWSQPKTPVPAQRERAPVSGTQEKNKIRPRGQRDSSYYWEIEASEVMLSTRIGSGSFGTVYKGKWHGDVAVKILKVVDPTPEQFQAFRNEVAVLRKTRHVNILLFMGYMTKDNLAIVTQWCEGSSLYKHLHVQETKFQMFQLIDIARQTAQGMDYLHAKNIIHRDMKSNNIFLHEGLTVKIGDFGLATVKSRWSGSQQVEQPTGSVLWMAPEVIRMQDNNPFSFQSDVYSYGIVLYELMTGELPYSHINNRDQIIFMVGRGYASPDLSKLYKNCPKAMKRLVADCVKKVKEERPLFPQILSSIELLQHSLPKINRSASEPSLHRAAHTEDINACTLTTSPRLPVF
Leucine-rich repeat serine/threonine-protein kinase 2 (Homo sapiens), sequence (Q5S007 whole entry): as the sequence (Q5S007 whole entry G2019S) above, with S2019G counted along it

## NC(=O)c1sc(-n2cnc3ccc(C(F)(F)F)cc32)cc1OCc1ccccc1Br
[1]
  inhibition: -3.37%
[2]
  inhibition: 0.72%
[3]
  inhibition: 1.61%
[4]
  inhibition: 1.61%
[5]
  inhibition: 6.09%
[6]
  inhibition: 2.3%
[7]
  inhibition: 12.8%

## CCCN(CCS(C)(=O)=O)Cc1ccc(-c2ccc3ncnc(Nc4ccc(OCc5cccc(F)c5)c(Cl)c4)c3c2)o1
[1]
  inhibition: -0.27%
[2]
  inhibition: -3.12%
[3]
  inhibition: 0.98%
[4]
  inhibition: 3.72%
[5]
  inhibition: 4.95%
[6]
  inhibition: 4.3%
[7]
  inhibition: 6.74%

## Cc1cccc(Nc2ncc(-c3ccccc3)o2)c1
[1]
  inhibition: -2.34%
[2]
  inhibition: 1.25%
[3]
  inhibition: 1.27%
[4]
  inhibition: 1.6%
[5]
  inhibition: 7.74%
[6]
  inhibition: 5.32%
[7]
  inhibition: 11.8%

## FC(F)(F)c1cccc(-c2nn3ncccc3c2-c2ccnc(Nc3ccc4c(c3)OCCO4)n2)c1
[1]
  inhibition: -8.65%
[2]
  inhibition: 6.37%
[3]
  inhibition: 0.32%
[4]
  inhibition: 3.16%
[5]
  inhibition: 5.46%
[6]
  inhibition: 2.53%
[7]
  inhibition: 7.93%

## CCN1CCC(CC(=O)Nc2n[nH]c3nnc(-c4cccc(F)c4F)cc23)CC1
[1]
  inhibition: 10.2%
[2]
  inhibition: 0.45%
[3]
  inhibition: 1.11%
[4]
  inhibition: 2.47%
[5]
  inhibition: 4.14%
[6]
  inhibition: 2.58%
[7]
  inhibition: 4.75%

## O=S(=O)(CCNCc1ccc(-c2ccc3ncnc(Nc4ccc(OCc5cccc(F)c5)c(Cl)c4)c3c2)o1)c1ccccc1
[1]
  inhibition: 1.37%
[2]
  inhibition: 2.14%
[3]
  inhibition: 2.63%
[4]
  inhibition: 4.97%
[5]
  inhibition: 4.53%
[6]
  inhibition: 6.27%
[7]
  inhibition: 9.28%

## CC(C)(CO)CNC(=O)c1ccc2c(c1)/C(=N/Nc1ccc(S(N)(=O)=O)cc1)C(=O)N2
[1]
  inhibition: -3.84%
[2]
  inhibition: -1.23%
[3]
  inhibition: -0.85%
[4]
  inhibition: 3.58%
[5]
  inhibition: 15%
[6]
  inhibition: 6.85%
[7]
  inhibition: 37.8%

## Nc1ncc(-c2cccc(S(N)(=O)=O)c2)c2scc(-c3ccc(F)c(Cl)c3)c12
[1]
  inhibition: -4.88%
[2]
  inhibition: 1.66%
[3]
  inhibition: 2.08%
[4]
  inhibition: 10.2%
[5]
  inhibition: 45.8%
[6]
  inhibition: 11.7%
[7]
  inhibition: 51.2%

## Fc1ccc(-c2cc(-c3c[nH]nc3-c3ccccn3)ccn2)cc1
[1]
  inhibition: -1.83%
[2]
  inhibition: 2.71%
[3]
  inhibition: 1.76%
[4]
  inhibition: 2.24%
[5]
  inhibition: 5.28%
[6]
  inhibition: 3.03%
[7]
  inhibition: 4.92%

## COc1cc2ncn(-c3cc(OCc4ccccc4C(F)(F)F)c(C(=O)N(C)C)s3)c2cc1OC
[1]
  inhibition: -3.66%
[2]
  inhibition: 2.2%
[3]
  inhibition: -0.25%
[4]
  inhibition: 2.7%
[5]
  inhibition: 15.2%
[6]
  inhibition: 1.6%
[7]
  inhibition: 16.7%

## COc1ccc(CNC(=O)c2ccc(-c3cc(-c4nnc(C)o4)ccc3C)cc2)cc1
[1]
  inhibition: -4.44%
[2]
  inhibition: 0.85%
[3]
  inhibition: 1.98%
[4]
  inhibition: 3.51%
[5]
  inhibition: 10.8%
[6]
  inhibition: 5.52%
[7]
  inhibition: 9.35%

## COc1ccc(-c2cc3c(N)ncnc3o2)cc1
[1]
  inhibition: -0.66%
[2]
  inhibition: -0.28%
[3]
  inhibition: 0.08%
[4]
  inhibition: 0.9%
[5]
  inhibition: 3.63%
[6]
  inhibition: 1.45%
[7]
  inhibition: 2.82%

## CCn1c(-c2nonc2N)nc2cnc(Oc3cccc(NC(=O)c4ccc(N(C)C)cc4)c3)cc21
[1]
  inhibition: -4.15%
[2]
  inhibition: 0.85%
[3]
  inhibition: 0.95%
[4]
  inhibition: 2.37%
[5]
  inhibition: 6.56%
[6]
  inhibition: 5.49%
[7]
  inhibition: 27.4%

## COc1cc2c(cc1Nc1nc(Nc3ccsc3C(N)=O)c3cc[nH]c3n1)N(C(=O)CN(C)C)CCC2(C)C
[1]
  inhibition: -0.27%
[2]
  inhibition: -1.47%
[3]
  inhibition: 2.28%
[4]
  inhibition: 90.7%
[5]
  inhibition: 98%
[6]
  inhibition: 85.4%
[7]
  inhibition: 93.9%

## Fc1ccc(-c2nn3ccccc3c2-c2ccncc2)cc1
[1]
  inhibition: -9.31%
[2]
  inhibition: 2.69%
[3]
  inhibition: 0.14%
[4]
  inhibition: 1.66%
[5]
  inhibition: 3.74%
[6]
  inhibition: 1.38%
[7]
  inhibition: 4.57%

## CCn1c(-c2nonc2N)nc2ccccc21
[1]
  inhibition: 2.78%
[2]
  inhibition: -0.13%
[3]
  inhibition: 1.55%
[4]
  inhibition: 6.41%
[5]
  inhibition: 8.23%
[6]
  inhibition: 5%
[7]
  inhibition: 13.7%

## CC(C)COC(=O)c1ccc2c(c1)/C(=C/Nc1ccc(S(N)(=O)=O)cc1)C(=O)N2
[1]
  inhibition: 0.2%
[2]
  inhibition: 2.68%
[3]
  inhibition: 0.81%
[4]
  inhibition: 7.28%
[5]
  inhibition: 22.7%
[6]
  inhibition: 23.3%
[7]
  inhibition: 64.1%

## COc1ccc(-c2oc3ncnc(N)c3c2-c2ccc(NC(=O)Nc3cc(C(F)(F)F)ccc3F)cc2)cc1
[1]
  inhibition: 5.86%
[2]
  inhibition: -1.07%
[3]
  inhibition: 2.91%
[4]
  inhibition: 6.22%
[5]
  inhibition: 15%
[6]
  inhibition: 5.81%
[7]
  inhibition: 16.8%

## CCn1cc(-c2ccnc3[nH]ccc23)c(-c2cccc(NC(=O)Nc3ccc(OCc4ccccc4)cc3)c2)n1
[1]
  inhibition: -2.76%
[2]
  inhibition: -0.99%
[3]
  inhibition: -0.44%
[4]
  inhibition: 2.13%
[5]
  inhibition: 3.32%
[6]
  inhibition: 3.73%
[7]
  inhibition: 4%

## COC(=O)Nc1nc2ccc(Oc3ccc(NC(=O)Nc4cccc(Cl)c4)cc3)cc2[nH]1
[1]
  inhibition: 5.38%
[2]
  inhibition: -0.12%
[3]
  inhibition: 0.32%
[4]
  inhibition: 6.71%
[5]
  inhibition: 14.1%
[6]
  inhibition: 5%
[7]
  inhibition: 6.86%

## CCCN1CCC(c2ccc(Nc3nc(Nc4cc(F)ccc4C(N)=O)c4cc[nH]c4n3)c(OC)c2)CC1
[1]
  inhibition: 17.1%
[2]
  inhibition: 3.12%
[3]
  inhibition: 3.69%
[4]
  inhibition: 85.5%
[5]
  inhibition: 89.7%
[6]
  inhibition: 79.9%
[7]
  inhibition: 64.4%

## CCn1c(-c2nonc2N)nc2c(C#CC(C)(C)O)nc(OC[C@H](N)c3ccccc3)cc21
[1]
  inhibition: -1.64%
[2]
  inhibition: 1.14%
[3]
  inhibition: 1.37%
[4]
  inhibition: 7.19%
[5]
  inhibition: 29.8%
[6]
  inhibition: 23.8%
[7]
  inhibition: 63.2%

## CN1CCC(n2cnc(-c3ccc(F)cc3)c2-c2ccnc(N)n2)CC1
[1]
  inhibition: -4.14%
[2]
  inhibition: 3.88%
[3]
  inhibition: 0.94%
[4]
  inhibition: 0.66%
[5]
  inhibition: 1.74%
[6]
  inhibition: 1.6%
[7]
  inhibition: 9.24%

## CC1=C(C(=O)Nc2cc(Cl)c3[nH]ncc3c2)C(c2ccc(C(F)(F)F)cc2)CC(=O)N1 (stereo unspecified)
[1]
  inhibition: -5.81%
[2]
  inhibition: 2.04%
[3]
  inhibition: 1.44%
[4]
  inhibition: 2.62%
[5]
  inhibition: 4.9%
[6]
  inhibition: 4.35%
[7]
  inhibition: 12.6%

## CNC(=O)c1cc(-c2ccc(F)cc2)cc(-c2ccc(S(=O)(=O)N3CCCC3)cc2)c1N
[1]
  inhibition: -2.71%
[2]
  inhibition: 0.68%
[3]
  inhibition: 1.45%
[4]
  inhibition: 1.42%
[5]
  inhibition: 2.9%
[6]
  inhibition: 4.27%
[7]
  inhibition: 5.64%

## O=C(O[C@H]1CN[C@H](C#Cc2cc3ncnc(Nc4ccc(Cc5ccccc5)cc4)c3s2)C1)N1CCOCC1
[1]
  inhibition: 0.23%
[2]
  inhibition: -0.04%
[3]
  inhibition: -0.2%
[4]
  inhibition: 1.27%
[5]
  inhibition: 2.6%
[6]
  inhibition: 2.35%
[7]
  inhibition: 3.96%

## COc1ccc2[nH]c3c4[nH]c5ccc(OC)cc5c4c4c(c3c2c1)C(=O)NC4=O
[1]
  inhibition: -1.59%
[2]
  inhibition: -1.07%
[3]
  inhibition: 4.52%
[4]
  inhibition: 20.8%
[5]
  inhibition: 24.3%
[6]
  inhibition: 61%
[7]
  inhibition: 63.2%

## N#Cc1c(NC(=O)CN2CCOCC2)sc2c1CCCC2
[1]
  inhibition: -1.23%
[2]
  inhibition: 1.87%
[3]
  inhibition: 2.93%
[4]
  inhibition: 2.88%
[5]
  inhibition: 8.63%
[6]
  inhibition: 3.95%
[7]
  inhibition: 8.85%

## NS(=O)(=O)c1ccc(Nc2ncc(-c3ccccc3)o2)cc1
[1]
  inhibition: -4.28%
[2]
  inhibition: -2.68%
[3]
  inhibition: 1.92%
[4]
  inhibition: 3.47%
[5]
  inhibition: 15%
[6]
  inhibition: 5.15%
[7]
  inhibition: 19.4%

## c1ccc(COc2ccc(Nc3ncnc4ccc(-c5ccco5)cc34)cc2)cc1
[1]
  inhibition: 6.05%
[2]
  inhibition: 0.92%
[3]
  inhibition: 1.06%
[4]
  inhibition: 4.27%
[5]
  inhibition: 3.99%
[6]
  inhibition: 3.97%
[7]
  inhibition: 1.89%

## CCn1c(-c2nonc2N)nc2c(C#CC(C)(C)O)ncc(OC3CCNCC3)c21
[1]
  inhibition: 1.95%
[2]
  inhibition: 2.02%
[3]
  inhibition: 1.93%
[4]
  inhibition: 0.26%
[5]
  inhibition: 6.79%
[6]
  inhibition: 3.92%
[7]
  inhibition: 12%

## CNC(=O)c1cncc(/C=C/c2ccccc2Cl)c1
[1]
  inhibition: -3.13%
[2]
  inhibition: -1.64%
[3]
  inhibition: 0.01%
[4]
  inhibition: 3.2%
[5]
  inhibition: 4.57%
[6]
  inhibition: 1.78%
[7]
  inhibition: 6.07%

## COc1cc(N2CCN(C(C)C)CC2)ccc1Nc1nc(Nc2ccc(F)cc2C(N)=O)c2cc[nH]c2n1
[1]
  inhibition: -2.24%
[2]
  inhibition: 0.7%
[3]
  inhibition: 1.94%
[4]
  inhibition: 84.9%
[5]
  inhibition: 94.8%
[6]
  inhibition: 85.4%
[7]
  inhibition: 62.5%
